Laboratory results published in PubChem BioAssay (NCI).
The panel holds about 83,000 compounds, 20% with a hit somewhere; the sample as a whole holds those more often.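 Negative percent growth values reflect cell death: -40 means 40% of the cells present at the start died, and -100 means all died.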 Active and inactive are the calls of the source. Rule for the calls: active = growth percent below 10; inactive = the rest.

Experiments:
Experiment in all cases: NCI-60 one-dose screen, 48 h (100 = growth as untreated, 0 = no growth, -100 = all killed)
Conditions in all cases: 10 µM unless noted
DU-145 prostate = system: DU-145 prostate
K-562 leukemia = system: K-562 leukemia
MALME-3M melanoma = system: MALME-3M melanoma
MDA-MB-231 breast = system: MDA-MB-231 breast
RXF 393 renal = system: RXF 393 renal
SF-268 CNS = system: SF-268 CNS
SF-295 CNS = system: SF-295 CNS
SF-539 CNS = system: SF-539 CNS
UACC-257 melanoma = system: UACC-257 melanoma
M14 melanoma = system: M14 melanoma

Measured: growth

O=S(=O)(NCCCNc1nccc(-c2c(-c3ccc(F)c(O)c3)nc3occn23)n1)c1ccc(Cl)cc1
inactive: DU-145 prostate 73.5% | K-562 leukemia 45.8% | MDA-MB-231 breast 40.4% | RXF 393 renal 30.8% | SF-268 CNS 66.5% | SF-295 CNS 103% | SF-539 CNS 87.5% | UACC-257 melanoma 33.8% | M14 melanoma 19.6%
active: MALME-3M melanoma 5.66%

COc1c(B(O)O)cccc1-c1cc(C)c2c(ccc3[nH]ncc32)n1
active: RXF 393 renal 7.05%
inactive: DU-145 prostate 80.8% | K-562 leukemia 99.4% | MALME-3M melanoma 179% | MDA-MB-231 breast 22.1% | SF-268 CNS 62.7% | SF-295 CNS 87.8% | SF-539 CNS 25.2% | UACC-257 melanoma 126% | M14 melanoma 131%

Cc1ccc2c(n1)C(=O)C(Br)=C(CC(C)C)C2=O
inactive: DU-145 prostate 109% | K-562 leukemia 33.8% | MALME-3M melanoma 99.7% | MDA-MB-231 breast 91.4% | RXF 393 renal 102% | SF-268 CNS 96.2% | SF-295 CNS 102% | SF-539 CNS 97.7% | UACC-257 melanoma 85.1% | M14 melanoma 102%

C#Cc1c2c(c(OC)c3c1OCO3)[C@H]([C@H]1OC(=O)c3c1ccc(OC)c3OC)N(C)CC2
inactive: DU-145 prostate 95.1% | K-562 leukemia 31.2% | MALME-3M melanoma 69.9% | MDA-MB-231 breast 87.5% | RXF 393 renal 92.3% | SF-268 CNS 90.4% | SF-295 CNS 77.7% | SF-539 CNS 96.3% | UACC-257 melanoma 82.8% | M14 melanoma 71.4%

CC(C)(C)[Si](C)(C)OC1[C@@H](CNC(=O)NC(=O)NC(N)=O)O[C@@H](n2cnc3c(NC(=O)Nc4ccccc4)ncnc32)[C@H]1O[Si](C)(C)C(C)(C)C (stereo not given in full)
inactive: DU-145 prostate 58.9% | K-562 leukemia 66.3% | MALME-3M melanoma 79% | MDA-MB-231 breast 83.7% | RXF 393 renal 71.6% | SF-268 CNS 66.4% | SF-295 CNS 73.1% | SF-539 CNS 95.4% | UACC-257 melanoma 94% | M14 melanoma 68%

CN(c1cc2ncc(=O)[nH]c2cc1NC(N)=NCc1ccc(Cl)cc1)C1CCCCC1
inactive: DU-145 prostate 71.7% | MALME-3M melanoma 29.9% | MDA-MB-231 breast 19.9% | RXF 393 renal 37.1% | SF-268 CNS 67.9% | SF-295 CNS 95.8% | SF-539 CNS 66.4% | UACC-257 melanoma 106% | M14 melanoma 40.1%
active: K-562 leukemia 2.83%

CC(=O)Oc1ccc(/C(=C(\C)c2ccc(Cl)cc2)c2ccc(OCCN3CCCCC3)cc2)cc1
active: K-562 leukemia -47% | MALME-3M melanoma -6.44% | SF-295 CNS 9.07% | UACC-257 melanoma -34.9% | M14 melanoma -35.1%
inactive: DU-145 prostate 61.9% | MDA-MB-231 breast 50.8% | RXF 393 renal 29.3% | SF-268 CNS 58.6% | SF-539 CNS 28.2%

Nc1n[nH]c2ccc([C@H]3[C@@H]4C5CCC(C5)[C@@H]4c4c(ccc5[nH]ncc45)N3S(=O)(=O)C3CC3)cc12 (stereo not given in full)
inactive: DU-145 prostate 17.9% | K-562 leukemia 13.6% | MALME-3M melanoma 61.4% | RXF 393 renal 26.2% | SF-268 CNS 37.1% | SF-295 CNS 12.6% | UACC-257 melanoma 63.8%
active: MDA-MB-231 breast -9.16% | SF-539 CNS -25.5% | M14 melanoma 7.92%

COc1ccc(-c2cc(-c3ccc(Cl)cc3)c(C#N)c(=O)n2Cc2ccc(C(=O)Nc3ccccc3N)cc2)cc1
inactive: DU-145 prostate 101% | K-562 leukemia 46.2% | MALME-3M melanoma 74.1% | MDA-MB-231 breast 67.2% | RXF 393 renal 54.5% | SF-268 CNS 73.4% | SF-295 CNS 61.1% | SF-539 CNS 74% | UACC-257 melanoma 105% | M14 melanoma 81.5%

O=C(NCc1ccc(Cl)cc1Cl)C1CCC(=O)N1c1cccs1 (stereo not given)
inactive: DU-145 prostate 108% | K-562 leukemia 108% | MALME-3M melanoma 96.3% | MDA-MB-231 breast 96.5% | RXF 393 renal 109% | SF-268 CNS 100% | SF-295 CNS 90.8% | SF-539 CNS 93.6% | UACC-257 melanoma 90.8% | M14 melanoma 104%

O=C(c1nn(-c2ccccc2)c2c1CC(NCc1ccc(F)cc1)CC2)N1CCCCC1 (stereo not given)
inactive: DU-145 prostate 108% | K-562 leukemia 91% | MALME-3M melanoma 102% | MDA-MB-231 breast 110% | RXF 393 renal 107% | SF-268 CNS 93% | SF-295 CNS 102% | SF-539 CNS 106% | UACC-257 melanoma 101% | M14 melanoma 95.3%

O=C1C(=O)N(Cc2ccc(-c3ccccc3)cc2)c2ccc(OC(F)(F)F)cc21
active: SF-539 CNS -8.58%
inactive: DU-145 prostate 36.4% | K-562 leukemia 16.1% | MALME-3M melanoma 62.2% | MDA-MB-231 breast 44.9% | RXF 393 renal 76.9% | SF-268 CNS 49.5% | SF-295 CNS 41.4% | UACC-257 melanoma 72.7% | M14 melanoma 44.8%

CCCCCCC12CCC(=O)N1CCc1cncn12 (stereo not given)
inactive: DU-145 prostate 109% | K-562 leukemia 100% | MALME-3M melanoma 120% | MDA-MB-231 breast 110% | RXF 393 renal 92.4% | SF-268 CNS 120% | SF-295 CNS 105% | SF-539 CNS 106% | UACC-257 melanoma 101% | M14 melanoma 113%

CCOC(=O)n1cc(-c2nonc2-c2cn(C(=O)OCC)c3ccc(Br)cc23)c2ccccc21
inactive: DU-145 prostate 93.9% | K-562 leukemia 78% | MALME-3M melanoma 83% | MDA-MB-231 breast 74% | RXF 393 renal 94.2% | SF-268 CNS 82% | SF-295 CNS 72.4% | SF-539 CNS 98.4% | UACC-257 melanoma 93.6% | M14 melanoma 78.8%

COc1cc(NS(=O)(=O)c2ccc(-c3cnc(C4CC4)o3)cc2)ccc1F
active: SF-539 CNS 1.5%
inactive: DU-145 prostate 23% | K-562 leukemia 12.2% | MALME-3M melanoma 55.8% | MDA-MB-231 breast 24.2% | RXF 393 renal 12.4% | SF-268 CNS 55.7% | SF-295 CNS 15.6% | UACC-257 melanoma 69% | M14 melanoma 19%

C=CC(=O)N1CCN(c2cccc(Oc3nccc(Nc4nnc(-c5ccc(Br)cc5)s4)n3)c2)CC1
inactive: DU-145 prostate 78.5% | K-562 leukemia 22.2% | MALME-3M melanoma 65.2% | MDA-MB-231 breast 75.2% | RXF 393 renal 74.7% | SF-268 CNS 74.8% | SF-295 CNS 55.8% | SF-539 CNS 72.7% | UACC-257 melanoma 80.6% | M14 melanoma 44.9%

Oc1ccc(Cl)cc1/C=N\NC(=S)N/N=C/c1cc(Cl)ccc1O
inactive: DU-145 prostate 58.3% | K-562 leukemia 22.1% | MALME-3M melanoma 23.4% | MDA-MB-231 breast 37.2% | RXF 393 renal 42.6% | SF-268 CNS 40.6% | SF-295 CNS 11% | SF-539 CNS 20% | UACC-257 melanoma 21.8% | M14 melanoma 27.1%

CCN(CC)S(=O)(=O)c1ccc(S(=O)(=O)N2CCC[C@@H](C(=O)N3CCN(c4nc(C(C)C)no4)CC3)C2)cc1
inactive: DU-145 prostate 62.6% | K-562 leukemia 30.9% | MALME-3M melanoma 85.3% | MDA-MB-231 breast 81.3% | RXF 393 renal 64.5% | SF-268 CNS 69% | SF-295 CNS 52.8% | SF-539 CNS 74.3% | UACC-257 melanoma 45.1% | M14 melanoma 78.8%

CCC(C)(C)C(=O)O[C@H]1C[C@@H](C)C=C2C=C[C@H](C)[C@H](CC[C@@H]3CC(SCCN)CC(=O)O3)[C@H]21 (stereo not given in full)
inactive: DU-145 prostate 98.7% | K-562 leukemia 51.2% | MALME-3M melanoma 86.2% | MDA-MB-231 breast 88.7% | RXF 393 renal 86.8% | SF-268 CNS 96.3% | SF-295 CNS 106% | SF-539 CNS 76.2% | UACC-257 melanoma 78% | M14 melanoma 60.1%

COC(=O)C1Cc2ccccc2CN1C(=O)c1ccc2c(c1)Cc1ccccc1-2 (stereo not given)
inactive: DU-145 prostate 59.8% [50 µM] | K-562 leukemia 21.2% [50 µM] | MALME-3M melanoma 17.7% [50 µM] | MDA-MB-231 breast 42.3% [50 µM] | RXF 393 renal 51.2% [50 µM] | SF-268 CNS 49.3% [50 µM] | SF-295 CNS 30.2% [50 µM] | SF-539 CNS 70.1% [50 µM] | UACC-257 melanoma 29% [50 µM] | M14 melanoma 30.9% [50 µM]

Cc1ccc(/C=C2\COc3ccc(O)cc3C2=O)cc1
inactive: DU-145 prostate 103% | K-562 leukemia 17.9% | MALME-3M melanoma 90.3% | MDA-MB-231 breast 90.7% | RXF 393 renal 96.3% | SF-268 CNS 86.3% | SF-295 CNS 105% | SF-539 CNS 98.7% | UACC-257 melanoma 103% | M14 melanoma 93.1%

NC(=O)C(=O)c1ccccc1NC=O
inactive: DU-145 prostate 106% | K-562 leukemia 92.3% | MALME-3M melanoma 96.8% | MDA-MB-231 breast 97.7% | RXF 393 renal 110% | SF-268 CNS 97.2% | SF-295 CNS 104% | SF-539 CNS 102% | UACC-257 melanoma 98.7% | M14 melanoma 92.7%

CC(C)=CCC[C@](C)(O)[C@H]1CC[C@]2(C)[C@@H]1CC[C@@H]1[C@@]3(C)C/C(=C/c4ccco4)C(=O)C(C)(C)[C@@H]3CC[C@]12C
inactive: DU-145 prostate 113% | K-562 leukemia 99.2% | MALME-3M melanoma 107% | MDA-MB-231 breast 101% | RXF 393 renal 111% | SF-268 CNS 101% | SF-295 CNS 100% | SF-539 CNS 102% | UACC-257 melanoma 109% | M14 melanoma 104%

COc1cccc(/C=C2\COc3ccc(O)c(O)c3C2=O)c1
active: DU-145 prostate 4.84% | MALME-3M melanoma -26.3% | MDA-MB-231 breast 0.944% | RXF 393 renal -18.7% | SF-268 CNS 5.27% | SF-539 CNS -54.7%
inactive: K-562 leukemia 11.7% | SF-295 CNS 79.1% | UACC-257 melanoma 28.1% | M14 melanoma 26%

C/C(=N\O)c1ccc(Cl)cc1
inactive: DU-145 prostate 121% | K-562 leukemia 100% | MALME-3M melanoma 137% | MDA-MB-231 breast 116% | RXF 393 renal 141% | SF-268 CNS 127% | SF-295 CNS 118% | SF-539 CNS 114% | UACC-257 melanoma 89.5% | M14 melanoma 114%

C1CCC([PH+](C2CCCCC2)C2CCCCC2[PH+](C2CCCCC2)C2CCCCC2)CC1.[Au].[CH-]1CCCCC1C1CCCC[N-]1 (stereo not given)
active: DU-145 prostate -52.8% | K-562 leukemia -0.185% | MALME-3M melanoma -44.3% | MDA-MB-231 breast -27.6% | RXF 393 renal -92.4% | SF-268 CNS -55% | SF-295 CNS -42.9% | SF-539 CNS -90.4% | UACC-257 melanoma -53.8% | M14 melanoma -41.3%
